Screening results from PubChem BioAssay.
pAkt inh: blocks phosphorylation of Akt; Neuro2A IGF-stimulated pAkt S473 HTRF, 20 min; hits give low values; activity change, % for hits at 50 µM; actives 0.32% (n = 360,000); AID 651550; in the data active = activity change below about -80%; inconclusive = mostly about -51% to -80%; note: % is set by controls: 0 for no effect and ±100 for the full control effect
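Neuro2A cells (4,500/well, DMEM with 0.5% FBS) were treated with compound at a single 50 µM final concentration, stimulated with 6 nM IGF for 20 min at 37 °C, and lysed. Phospho-Akt Ser473 was read by HTRF as 665/615 ratio ×10^4.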
PI4K2A block: blocks human PI4K2A kinase activity; AID 1346378; actives 0.13% (n = 420,000); purified PI4K2A, ADP-Glo luminescence, 1 h; hits give low values; activity change, negative = inhibition, % at 76.9 µM; Q9BTU6; in the data active = activity change below about -50%; inconclusive = mostly about -30% to -49%;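 note: -100% = wells without enzyme as full effect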
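Compounds are screened against recombinant PI4K2A using PI as substrate and ATP, the latter dispensed at 300 microM. Reactions run one hour at ambient temperature before ADP-Glo detection; full inhibition defined by wells lacking enzyme.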
DRD3 antagonist: antagonists of human D3 dopamine receptor; max response, negative = inhibition, %; D3R cells, DiscoveRx beta-arrestin luminescence, antagonist mode; hits give low values; P35462; actives 2.5% (n = 360,000); AID 652054; in the data active = max response below about -50%; inconclusive = no clear call, values can overlap the other calls; note: % is set by controls: 0 for no effect and ±100 for the full control effect
Target sequence (P35462 whole entry, looked up): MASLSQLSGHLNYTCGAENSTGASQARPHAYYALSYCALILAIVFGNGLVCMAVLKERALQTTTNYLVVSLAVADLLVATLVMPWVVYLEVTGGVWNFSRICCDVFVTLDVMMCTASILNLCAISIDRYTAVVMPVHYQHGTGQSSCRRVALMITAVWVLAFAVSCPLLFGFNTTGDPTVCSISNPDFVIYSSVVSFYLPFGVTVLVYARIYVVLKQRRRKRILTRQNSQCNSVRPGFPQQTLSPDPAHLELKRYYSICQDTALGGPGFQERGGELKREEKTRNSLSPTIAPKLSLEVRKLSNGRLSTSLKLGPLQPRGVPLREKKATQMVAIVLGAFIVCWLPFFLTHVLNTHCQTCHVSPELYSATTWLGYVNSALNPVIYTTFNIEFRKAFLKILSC
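Cells plated overnight at 1500 cells/well, then exposed to library compounds with dopamine controls for 90 minutes at 37 degrees C. DiscoveRx reagent added for 30–60 minutes at room temperature; luminescence read, quantitative HTS format.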
DRD3 agonist: activates the human D3 dopamine receptor | actives 0.58% (n = 410,000) | AID 652048 | P35462 | D3R DiscoveRx beta-arrestin cells, luminescence, 90 min | max activation, %; in the data active = max activation above about 30%; note: 0% is about no effect
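Cells at 1500/well, incubated overnight, then treated with pinned compounds (dopamine as control) for 90 min at 37 degrees C. DiscoveRx reagent added for 30 - 60 minutes at room temperature; luminescence read.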
LDHA block: LDHA (human) enzyme inhibition. P00338. purified LDHA, NADH/diaphorase-resazurin fluorescence; hits give low values. activity change, % (values are at about 110 or 230 µM). actives 0.15% (n = 480,000). AID 1347041; in the data active = activity change below about -30%; inconclusive = mostly about -25% to -30%;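 note: plate controls were DMSO wells for no effect and wells without enzyme for full effect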
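LDH5 2 nM; NADH 0.06 mM, pyruvate 0.2 mM; 200 mM Tris pH 7.4, EDTA, Tween-20; 5 min RT. Detection: diaphorase 0.133 mg/mL + resazurin 37 µM, fluorescence ex540/em590 at 0 and 20 min; normalized to enzyme-free and DMSO wells.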
RGS4 inh: human RGS4 inhibition; Potency, µM (doses to about 114 µM), without a hit: at the top dose activity change, negative = inhibition, usual class: inhibitors; actives 0.039% (n = 390,000); P49798; Transcreener GDP fluorescence polarization, RGS4-accelerated GTP hydrolysis; active = well fitted inhibition curve with a large enough effect; inconclusive = small, poorly fitted or top-dose-only effect; inactive = no such curve, though single readings can be large or run the other way; note: potency is the fitted concentration of half-maximal effect; % is set by controls: 0 for no effect and ±100 for the full control effect; nearly all actives have a fitted effect of over 75% in size
Target sequence (P49798 whole entry, looked up): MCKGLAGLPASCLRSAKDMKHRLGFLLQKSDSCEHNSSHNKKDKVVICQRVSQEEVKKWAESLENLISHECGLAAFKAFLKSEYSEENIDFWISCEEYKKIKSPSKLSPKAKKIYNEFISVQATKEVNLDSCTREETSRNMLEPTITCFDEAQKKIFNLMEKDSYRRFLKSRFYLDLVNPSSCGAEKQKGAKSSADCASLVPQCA
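MLSMR compounds (23 nl, pin-transferred) preincubated 10 min at room temperature with a 500nM (2x) first reagent, then RGS4 at 900nM (2x) plus Transcreener GDP mix added; fluorescence polarization (620/688 nm) read before and after 90 min at 30 °C.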
The depositor's hits bear a star; i = inactive; u = inconclusive; x = no result given; [ ] = remark or other dose. Most compounds without a hit are left out; they make up all but 2.8% or so of the library.

SMILES	pAkt inh	PI4K2A block	DRD3 antagonist	DRD3 agonist	LDHA block	RGS4 inh
O=C(CSc1nc2ccccc2s1)c1cccc(C(F)(F)F)c1	x	x	x	x	8.2	x
COc1ccc(-c2cnc(C)o2)cc1S(=O)(=O)Nc1ccc(C)cc1	x	x	x	x	-4.1	x
COc1cccc(C(=O)CN2C3=NCCCN3c3ccccc32)c1	i	7.6	-61.7*	-2.5	-1.3	7.2%
CC(C)c1ccccc1OCCCCCNCCO	i	5.5	-52.4*	-20.9	-1.9	-3.7%
Cc1ccccc1-c1nc(Cc2ccccc2)no1	i	-6.2	-52.8*	3.6	-1.8	7.2%
CCc1ccc(CCC(=O)Nc2sc(C)c(C)c2C(=O)OC)o1	-91.1%*	-6.9	-8.3	-11.3	6.6	u
CC(=O)NCc1ccc(-c2csc(-c3ccc(C)cc3)n2)o1	x	x	x	x	1.2	x
C=CCOC(=O)c1[nH]c2c(c1C)C(=O)CC(c1ccco1)C2 (stereo not drawn)	i	-8.6	-25.6	-9.2	2.1	u
Cc1cc2oc(=O)cc(CN3CCC(C)CC3)c2cc1C	i	2.1	-71.5*	-12.2	0.1	2.0%
Cn1cnc([N+](=O)[O-])c1S(=O)(=O)c1cccc(Cl)c1	i	-4.8	-92.1*	-12.5	-2.5	1.4%
COCCCn1c(C(=O)NCCN2CCOCC2)cc2c(=O)n3cccc(C)c3nc21	i	12.4	-54.2*	1.7	-8.8	11.5%
OCCN(CCO)CC(O)COc1ccc2ccccc2c1 (stereo not drawn)	x	x	x	x	-0.7	x
CC1(C)N([O-])C(c2cccs2)=C[N+]1=O	-123.8%*	-1.6	-15.2	1.2	-8.3	-14.1%
COc1ccccc1NC(=O)c1cnc2ccccc2n1	x	x	x	x	-1.4	x
Cc1c(CCC(=O)NCCCn2ccnc2)c(=O)oc2c(C)c3occ(C(C)(C)C)c3cc12	i	2.5	-4.7	4.0	-0.3	15.5%
CCN(CC)C(=O)Cn1cc(S(=O)(=O)CC(=O)Nc2cc(C)on2)c2ccccc21	i	-0.2	-50.7*	-5.9	-2.0	-12.9%
COc1ccc(-c2cc(C(=O)Nc3nc4c(C)cccc4s3)c3ccccc3n2)cc1OC	i	5.7	26.4	32.7*	3.7	-21.6%
O=C(CSc1ncnc2c1oc1ccccc12)Nc1cccc(C(F)(F)F)c1	i	3.2	9.9	27.4	-0.5	5.4%
Cc1cc[n+](C(C)C(=O)c2ccc(Cl)cc2)cc1 (stereo not drawn)	i	-0.7	u	-13.2	-3.4	6.9%
Cc1nc(SCC(=O)N2CCCc3ccccc32)c2oc3ccccc3c2n1	i	-7.1	15.4	34.2*	-3.0	31.4%
Cc1nc(=O)c(-c2ccccc2)c(C)n1CC1CCCO1 (stereo not drawn)	i	-7.6	9.5	5.0	1.0	-22.5%
CCCCn1nnnc1SCC(=O)NNC(=O)c1ccco1	i	0.0	-5.9	-2.4	-0.8	-17.4%
COc1ccc(C(=O)Oc2c(CN3CCOCC3)cc(Cl)c3cccnc23)cc1	i	-0.2	-3.7	-13.7	13.5	-5.7%
COCCn1nnnc1C(c1ccccc1OC)N1CCN(c2ccccc2F)CC1 (stereo not drawn)	i	-0.6	0.0	3.2	-5.9	-1.4%
CCn1cc(SCC(=O)Nc2cc(C)on2)c2ccccc21	i	5.2	-88.8*	0.8	1.8	-13.2%
SMILES	pAkt inh	PI4K2A block	DRD3 antagonist	DRD3 agonist	LDHA block	RGS4 inh
CCn1c2c(c3cc(Br)ccc31)CCC/C2=N\O	i	-1.1	10.1	36.3*	0.5	-8.4%
O=C(NC1CCN(Cc2ccccc2)CC1)c1ccccc1OCc1ccccc1Cl	i	3.1	-105.2*	-21.5	-2.8	-0.4%
CCOC(=O)C1(CC2CC2)CCN(Cc2ccc(OC)cc2F)CC1	i	-2.5	-68.4*	-18.0	-1.8	12.9%
Cc1n[nH]c(=S)n(NC(=O)CC(=O)Nn2c(=S)[nH]nc(C)c2=O)c1=O	i	4.8	-85.7*	-26.3	10.9	-13.6%
COc1cc2c(cc1OC)-c1c(c(C(=O)N3CCC(C(N)=O)CC3)nn1-c1ccccc1F)C2	x	x	x	x	-0.8	x
O=C(CSc1nnnn1Cc1ccccc1)c1ccc(F)cc1	i	8.0	5.4	4.9	-2.7	-16.5%
O=C(N/N=C/c1ccccn1)c1cccc([N+](=O)[O-])c1	i	0.2	-20.0	-8.9	-5.5	-14.5%
CN(C)C(=O)c1ccc(NC(=O)CSc2ccc3ccccc3n2)cc1	x	x	x	x	2.7	x
COc1ccc(-c2nc(-c3ccccn3)no2)cc1	i	-73.8*	8.1	2.8	-1.5	5.3%[11.4 µM]
CCC(C)c1ccccc1OCCOCCN1CCCC1 (stereo not drawn)	i	5.0	-52.1*	-25.2	-16.8	16.2%
CC(C)c1ccc2c(c1)-c1ccccc1S(=O)(=O)N2CC(=O)NCc1ccco1	x	x	x	x	3.3	x
Cc1nnc(SCc2cccc3ccccc23)s1	i	0.1	-14.8	-2.7	-8.1	-14.9%
O=C(CN1CCCCC1)Nc1ccc(F)c(Cl)c1	i	2.7	-58.3*	-2.9	-5.0	0.7%
CC(C)CN=Cc1c(O)c([N+](=O)[O-])cc2oc3c(c12)CCCC3	i	-7.2	-105.5*	-28.1	15.4	1.1%
COc1ccc(-c2cc(C(=O)NCC(O)CO)c3ccccc3n2)cc1 (stereo not drawn)	x	x	x	x	15.1	x
CCCCN(C(=O)c1ccccc1Cl)C(CC(C)C)c1nc2ccccc2[nH]1 (stereo not drawn)	i	3.9	7.9	48.4*	-6.7	x
COc1cccc(NC(=O)CN2CCN(c3ccccc3F)CC2)c1	-109.9%*	-0.7	u	-12.1	0.4	-16.2%
CCOc1cccc(C(=O)Nc2c(C(=O)c3ccc(OC)cc3)oc3ccccc23)c1	x	-6.9	x	32.6*	-6.4	12.8%
CC(=O)NC(c1ccc(C(C)C)cc1)c1c(O)ccc2ccccc12 (stereo not drawn)	i	1.8	70.6	-12.6	5.9	-2.5%
CC(=O)c1cc2cccc(OC3(C)CCN(Cc4ccc(-c5ccccn5)cc4)C3)c2o1 (stereo not drawn)	i	-1.0	-53.2*	-10.1	2.4	x
O=CNNC(=S)NCc1ccco1	x	x	x	x	1.2	x
CCCn1c(SCC(=O)NCc2ccccc2)nnc1-c1ccncc1	-115.0%*	1.1	-2.4	-2.5	-5.4	-16.0%
